High-throughput results: PubChem, National Center for Advancing Translational Sciences (NCATS)
DRD3 antagonist: antagonists of human D3 dopamine receptor | P35462 | max response, negative = inhibition, % | D3R cells, DiscoveRx beta-arrestin luminescence, antagonist mode; active compounds read low | 360,000 compounds, 2.5% hits; in the data active means max response below about -50%; further: on the % scale 0 is the no-effect control and ±100 the full control effect
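Cells plated overnight at 1500 cells/well, then exposed to library compounds with dopamine controls for 90 minutes at 37 degrees C. DiscoveRx reagent added for 30–60 minutes at room temperature; luminescence read, quantitative HTS format.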
DRD3 agonist: agonists of human D3 dopamine receptor; P35462; 410,000 compounds, 0.58% hits; D3R DiscoveRx beta-arrestin cells, luminescence, 90 min; max activation, %; in the data active means max activation above about 30%; further: 0% is about no effect
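Cells at 1500/well, incubated overnight, then treated with pinned compounds (dopamine as control) for 90 min at 37 degrees C. DiscoveRx reagent added for 30 - 60 minutes at room temperature; luminescence read.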
D1 potentiator: potentiators of human D1 dopamine receptor | P21728 | HEK293 TREx D1 cells, calcium flux, dopamine EC20 potentiation | potentiation, % at 10 µM | 360,000 compounds, 0.036% hits | AID 504651; in the data active means potentiation above about 30%; further: 0% is about no effect
Target sequence (P21728 whole entry, looked up): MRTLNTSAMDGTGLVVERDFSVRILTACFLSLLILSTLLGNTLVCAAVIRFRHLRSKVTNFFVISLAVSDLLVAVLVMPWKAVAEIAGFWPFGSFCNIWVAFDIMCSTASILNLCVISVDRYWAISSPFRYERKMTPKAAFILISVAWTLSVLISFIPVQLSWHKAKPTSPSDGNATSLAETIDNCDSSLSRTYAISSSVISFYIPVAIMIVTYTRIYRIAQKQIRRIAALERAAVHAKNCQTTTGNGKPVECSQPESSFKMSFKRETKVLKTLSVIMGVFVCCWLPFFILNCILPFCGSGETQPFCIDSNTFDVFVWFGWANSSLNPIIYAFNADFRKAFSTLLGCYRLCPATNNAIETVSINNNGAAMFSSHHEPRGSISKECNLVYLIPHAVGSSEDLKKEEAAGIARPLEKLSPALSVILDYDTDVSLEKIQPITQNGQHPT
D1 antagonist: human D1 dopamine receptor antagonism; AID 504652; 360,000 compounds, 3.2% hits; P21728; HEK293 TREx D1 cells, calcium flux, dopamine EC80; active compounds read low; activity change, negative = inhibition, % at 10 µM; in the data active means activity change below about -30%; further: on the % scale 0 is the no-effect control and ±100 the full control effect
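After overnight tetracycline induction at 30 C, force-coupled D1 HEK293 cells took up a no-wash calcium dye at room temperature. Compounds were added and monitored 180 s, and the response to EC80 dopamine was then recorded.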
D1 agonist: human D1 receptor agonism | HEK293 T-REx D1 cells, calcium flux, agonist mode | activation, % at 2 µM | 360,000 compounds, 1% hits | AID 504660; in the data active means activation above about 30%; further: 0% is about no effect
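Tetracycline-induced HEK293 TREx D1 cells, force-coupled to calcium signalling, were dye-loaded with a no-wash calcium kit. Compound was pin-added after a 10 s baseline. Fluorescence was read kinetically at 1 cycle/s for 180 s, with calcium rises flagged as agonism.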
The depositor's hits bear a star. Sampled rows, rich in hits. Any-hit rate of the full collection: about 6%.

How did COc1ccc(OC)c(S(=O)(=O)N(C)CC(=O)Nc2ccccc2OC)c1 do in these assays?
DRD3 antagonist: 1; DRD3 agonist: -1; D1 potentiator: -9; D1 antagonist: -82*; D1 agonist: 2

Results for O=C(Cn1nnc(-c2ccc(F)cc2)n1)Nc1cccc(S(=O)(=O)N2CCCC2)c1 ?
DRD3 antagonist: 32; DRD3 agonist: 11; D1 potentiator: -5; D1 antagonist: -13; D1 agonist: 7

What do the screens show for `CN(c1ccccc1)S(=O)(=O)c1cccc(C(=O)NCC(c2cccs2)N2CCOCC2)c1` (stereo not drawn)?
DRD3 antagonist: -7; DRD3 agonist: 0

How did CCCCN1CC(=O)N2[C@H]3c4cc(Cl)ccc4OC[C@@H]3[C@H](c3ccccc3)[C@]2(C)C1=O do in these assays?
DRD3 antagonist: 2; DRD3 agonist: -10; D1 potentiator: -2; D1 agonist: -1

Results for CCCOc1ccc(CCC(=O)N/N=C/c2ccncc2)cc1 ?
DRD3 antagonist: -2; DRD3 agonist: 4; D1 potentiator: 1; D1 antagonist: -36*; D1 agonist: 2

How did O=C1C(Cl)=C(NC(=O)c2ccccc2)C(=O)C(Cl)=C1NC(=O)c1ccccc1 do in these assays?
DRD3 antagonist: -71*; DRD3 agonist: -37; D1 potentiator: -4; D1 antagonist: -1; D1 agonist: 1

What do the screens show for `COc1cc(Cl)ccc1OC1(C)CCN(Cc2cccc(OC)c2OC)C1` (stereo not drawn)?
DRD3 antagonist: -61*; DRD3 agonist: -11

How did COc1ccc(C(CCN2CCOCC2)c2c(OC)cc(OC)c3ccc(=O)oc23)cc1 (stereo not drawn) do in these assays?
DRD3 antagonist: -16; DRD3 agonist: -32

What do the screens show for `CCOC(=O)C(=CNc1cc(Cl)c(-c2ccco2)c(Cl)c1)C(=O)OCC`?
DRD3 antagonist: 1; DRD3 agonist: 1; D1 potentiator: -2; D1 antagonist: 5; D1 agonist: 10

How did COc1ccc(-c2c(C)nn3c(N4CCN(c5cc(Cl)ccc5C)CC4)cc(C)nc23)cc1OC do in these assays?
DRD3 agonist: -3; D1 potentiator: 5; D1 antagonist: 7; D1 agonist: 1

How did O=C1C2CCCCN2C(=O)N1CCCCN1CCN(c2cccc(C(F)(F)F)c2)CC1 (stereo not drawn) do in these assays?
DRD3 antagonist: -140*; DRD3 agonist: -26

Results for CCOc1cc(NC(=O)c2ccccn2)c(OCC)cc1NC(=O)c1ccc(C)cc1 ?
DRD3 antagonist: 37; DRD3 agonist: -1; D1 potentiator: -1; D1 antagonist: -1; D1 agonist: 2

What do the screens show for `O=C(O)c1ccc(N/N=C/c2ccc(OC(=O)c3cccc(Cl)c3)cc2)cc1`?
DRD3 antagonist: -12; DRD3 agonist: 6; D1 potentiator: -7; D1 antagonist: -36*; D1 agonist: 37*

What do the screens show for `O=C(COC(=O)Cc1ccccc1F)Nc1ccc(SC(F)F)cc1`?
DRD3 antagonist: inconclusive; DRD3 agonist: 6; D1 potentiator: -7; D1 antagonist: -35*; D1 agonist: 8

What do the screens show for `COC(=O)C1CCCN1C(=O)c1cccs1` (stereo not drawn)?
DRD3 antagonist: -76*; DRD3 agonist: -4; D1 potentiator: 4; D1 antagonist: 2; D1 agonist: 3

Results for Cn1c(=O)[nH]c(=O)c2c1nc1n(CCO)c(-c3ccccc3)cn21 ?
DRD3 agonist: 9; D1 potentiator: 9; D1 antagonist: -1; D1 agonist: 1

Results for O=C1Nc2ccccc2C12OCCCO2 ?
DRD3 antagonist: 7; DRD3 agonist: 4; D1 potentiator: -3; D1 antagonist: -44*; D1 agonist: 3

What do the screens show for `O=C(Oc1oc(-c2ccco2)nc1C=Nc1ccccc1)c1ccoc1`?
DRD3 antagonist: inconclusive; DRD3 agonist: 1; D1 potentiator: -4; D1 antagonist: -6; D1 agonist: 1

What do the screens show for `O=C(O)c1ccc(N2CCCCS2(=O)=O)cc1`?
DRD3 antagonist: 13; DRD3 agonist: -5; D1 potentiator: -2; D1 antagonist: 5; D1 agonist: -1

Results for Cc1ccc(CN(C(=O)COc2ccc(Br)cc2)c2ccccn2)o1 ?
DRD3 agonist: 0; D1 potentiator: -1; D1 antagonist: -9; D1 agonist: -3

Results for CCCCNC(=S)NCCN1CCCCC1 ?
DRD3 antagonist: -72*; DRD3 agonist: -3; D1 potentiator: -4; D1 antagonist: -9; D1 agonist: 2

Results for OC1(c2cccc(C(F)(F)F)c2)CCN(Cc2nnnn2Cc2ccccc2)CC1 ?
DRD3 antagonist: 5; DRD3 agonist: 6; D1 potentiator: -3; D1 antagonist: 0; D1 agonist: 1
